Records with an inconclusive call do not appear. Values without a mark were called inactive. Calls follow the shape of the dose curve; as a rule, active = well fitted cell-killing curve with a large enough effect; inconclusive = small, poorly fitted or top-dose-only effect, or effect the other way; inactive = flat fitted curve, though single readings scatter.
Experiment: MultiTox-Fluor Cytotoxicity Assay - LYMP1-002 - Live Cells (AID 955)
Conditions: LYMP1-002 lymphoblastoid live-cell protease fluorescence viability; series mostly up to 46.1 µM; viability change, negative = cytotoxic: at the top concentration
From the text: NIH Chemical Genomics Center [NCGC]
NIH Molecular Libraries Screening Centers Network [MLSCN]
National Institutes of Environmental Health Sciences [NIEHS]
National Toxicology Program [NTP]
We have developed a 1536-well cell-based assay for quantitative high throughput screening (qHTS) against a number of cell lines to determine in vitro cytotoxicity of small molecules. This particular assay uses a human lymphoblastoid cell line (LYMP1-002) purchased from Coriell Institute.
NCGC Assay Protocol Summary:
The MultiTox-Fluor Cytotoxicity Assay (Promega) is a homogeneous method to simultaneously measure the relative number of live and dead cells in culture by detecting changes in cell membrane integrity. There are two fluorogenic peptide substrates in the assay reagent. Viable cells are determined when the cell-permeant substrate (GF-AFC) enters the cell and is cleaved by protease from live cells resulting in liberated fluorophore. This live-cell protease activity restricted to viable cells is proportional to cell number. The dead cells are determined by using fluorogenic cell-impermeant peptide substrate (bis-AAF-R110) which cleaved by dead cell proteases leaking from damaged cell membrane.
Using the MultiTox-Fluor Cytotoxicity Assay, the relative number of live cells was measured in the lymphoblastoid cell line with complete culture medium following compound treatment for 16 hours. The assay was performed in opaque black Kalypsys 1536-well plates. In the screen, tetraoctylammonium bromide was used as positive control. Library compounds were measured for their ability to cause acute toxicity in the cell line, as reflected by a decrease in live cell protease activity, in a concentration-dependent manner. […] AC50 values were determined from concentration-response data modeled with the standard Hill equation.
qHTS protocol for MultiTox-Fluor Cytotoxicity assay
[Step] [Parameter] [Value] [Description]
1. Reagent; 5 uL; 2500 lymphoblastoid cells/well
2. Time; 5 hr; 37 C incubation
4. Controls; 23 nL; Tetraoctylammonium bromide 6.4pM to 92 uM
5. Time; 16 hr; 37 C incubation
6. Reagent; 5 uL; MuliTox-Fluor Assay reagent
7. Time; 60 min; Room Temperature
8. Detection; live-cell fluorescence (Ex/Em=405/510); EnVision plate reader
Keywords: cell viability, cytotoxicity, lymphoblastoid cell line, fluorescence, NTPHTS, NTPHTS_NCGC, NIEHS, EPA, DSSTox, MLSMR, MLSCN, NIH Roadmap, qHTS, NCGC
% is scaled to controls: 0 for no effect and ±100 for the full control effect.

Structure (SMILES)	viability change, negative = cytotoxic
Cc1cc(C)cc([N+](=O)[O-])c1	13.5%
Cc1cc(C(=O)O)ccc1[N+](=O)[O-]	-5.28%
Cc1cc(C)c(N)cc1C	5.19%
CCNS(=O)(=O)c1ccc(C)cc1	2.12%
CC1(N)CCC(C(C)(C)N)CC1 (stereo not given)	2.67%
FC(F)(F)c1cccc(Cl)c1	0.79%
CCCCN(CCO)CCCC	2.59%
CC1CCC2CC1C2(C)C (stereo not given)	8.3%
CC(C)c1ccccc1	0.297%
O=Cc1ccc(Cl)cc1	9.64%
CNc1ccccc1	-2.16%
Cc1ccc(C(=O)O)cc1	-0.584%
O=[N+]([O-])c1c(Cl)cc(Cl)cc1Cl	4.99%
Cc1cccc(Br)c1	-6.3%
CCCCCCCCCCCCC1CO1 (stereo not given)	5.29%
Nc1ccc([N+](=O)[O-])c(N)c1	-9.05%
CC(C)(c1cc(Br)c(OCC(Br)CBr)c(Br)c1)c1cc(Br)c(OCC(Br)CBr)c(Br)c1 (stereo not given)	-4%
CCCCCCCCC	-2.58%
Nc1nc(-c2ccccc2)cs1	9.9%
C=C(C)C(=O)OCC(C)O (stereo not given)	3.78%

Structure (SMILES)	viability change, negative = cytotoxic
CC(CCl)OC(C)CCl (stereo not given)	-11.4%
Cc1ccc(N(C)C)cc1	-6.32%
CC(=O)CCc1ccccc1	-0.634%
COc1cccc2sc(N)nc12	-2.28%
Cc1ccc(Cl)cc1	3.13%
CC(C)Nc1ccccc1	0.157%
CCCCC(C=O)CC (stereo not given)	-0.436%
NC=O	-7.68%
COC(=O)CC#N	6.12%
CC(=O)Nc1cccc(N)c1	9.69%
O=C(O)CCSSCCC(=O)O	-4.35%
Clc1ccc(Cl)c(Cl)c1Cl	1.43%
CC/C(C)=N/O	0.613%
Cc1ccccc1C=O	5.59%
CCCCC(CC)C(=O)O (stereo not given)	-5.05%
C=CCn1c(=O)n(CC=C)c(=O)n(CC=C)c1=O	-0.433%
CC(=O)c1nccs1	-0.176%
CC(C)Cc1nccs1	5.68%
CC/C=C1/OC(=O)c2ccccc21	-0.827%
O=[N+]([O-])c1ccc2nc[nH]c2c1	-5.84%

Reference: PubChem BioAssay (NCATS)
